PubChem BioAssay (NCATS)
Inconclusive results are not listed. Active and inactive are the calls of the source. Unless noted, calls come from the whole dose curve. Numbered stars: 1 amine (or outer) side, 2 acyl side, 3 side chain; on linkers, the order of the positions; unused ones are H or OH. Bridge positions count the residues as written; N and C are the ends. Square brackets hold non-standard residues; d marks the D form. Peptide text beside a SMILES is read from it. I, II: the chains in the order shown. Actinocin(9to1) = Cc1c2oc3c(C)ccc(C(=O)[*:1])c3nc-2c(C(=O)[*:2])c(N)c1=O; NMeV = CN[C@H](C(=O)O)C(C)C; Sar = CNCC(=O)O

Key:
[1] = qHTS for Inhibitors of the Functional Ribonucleoprotein Complex (vRNP) of Lassa (LASV) Arenavirus: LASV Primary Screen - GLuc reporter signal (AID 1347082; calls by dose curve; tested in HEK293 reporter line; note: series mostly up to about 57 µM; nearly all actives have a fitted effect of over 60% in size)
[2] = qHTS for Inhibitors of the Functional Ribonucleoprotein Complex (vRNP) of Lassa (LASV) Arenavirus: Viability assay - alamar blue signal for LASV Primary Screen (AID 1347083; calls by dose curve; tested in HEK293 reporter line; note: nearly all actives have a fitted effect of over 80% in size; note: potency is the fitted concentration of half-maximal effect)
[3] = qHTS for Inhibitors of the Functional Ribonucleoprotein Complex (vRNP) of Lymphocytic Choriomeningitis Arenaviruses (LCMV): Viability assay - alamar blue signal for LCMV Primary Screen (AID 1347085; calls by dose curve; tested in HEK293 reporter line; note: nearly all actives have a fitted effect of over 80% in size; note: potency is the fitted concentration of half-maximal effect)
[4] = target: Nucleoprotein (Lymphocytic choriomeningitis virus (strain Armstrong)) (UniProt P09992); assay: qHTS for Inhibitors of the Functional Ribonucleoprotein Complex (vRNP) of Lymphocytic Choriomeningitis Arenaviruses (LCMV): LCMV Primary Screen - GLuc reporter signal (AID 1347086); note: series mostly up to about 57 µM; nearly all actives have a fitted effect of over 70% in size

Measured: Potency

Nucleoprotein (Lymphocytic choriomeningitis virus (strain Armstrong)), sequence (P09992 whole entry, looked up): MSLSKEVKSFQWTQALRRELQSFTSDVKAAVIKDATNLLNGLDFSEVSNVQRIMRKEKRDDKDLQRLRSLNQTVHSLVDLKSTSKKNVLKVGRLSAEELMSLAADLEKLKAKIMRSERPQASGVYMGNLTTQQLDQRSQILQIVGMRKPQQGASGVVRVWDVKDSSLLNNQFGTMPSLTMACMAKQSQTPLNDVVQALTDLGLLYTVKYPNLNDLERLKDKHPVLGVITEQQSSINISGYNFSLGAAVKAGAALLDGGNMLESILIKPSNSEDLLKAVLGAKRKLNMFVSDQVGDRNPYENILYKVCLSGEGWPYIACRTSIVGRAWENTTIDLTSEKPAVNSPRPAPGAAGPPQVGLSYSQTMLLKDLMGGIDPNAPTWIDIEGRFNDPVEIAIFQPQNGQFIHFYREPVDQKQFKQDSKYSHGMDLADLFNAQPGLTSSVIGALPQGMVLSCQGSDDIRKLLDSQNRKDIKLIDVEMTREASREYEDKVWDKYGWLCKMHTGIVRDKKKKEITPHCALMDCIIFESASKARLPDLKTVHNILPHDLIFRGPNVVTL

Cc1ccc(-n2[nH]c(C)c(N=Nc3cccc(-c4cccc(C(=O)O)c4)c3O)c2=O)cc1C
inactive: all assays above

OCCN(CCO)c1nc(N2CCCCC2)c2nc(N(CCO)CCO)nc(N3CCCCC3)c2n1
inactive: all assays above

CCCCC1=NC2(CCCC2)C(=O)N1Cc1ccc(-c2ccccc2-c2nn[nH]n2)cc1
inactive: all assays above

Cc1c2oc3c(C)ccc(C(=O)N[C@@H]4C(=O)N[C@H](C(C)C)C(=O)N5CCC[C@H]5C(=O)N(C)CC(=O)N(C)[C@@H](C(C)C)C(=O)O[C@@H]4C)c3nc-2c(C(=O)N[C@@H]2C(=O)N[C@H](C(C)C)C(=O)N3CCC[C@H]3C(=O)N(C)CC(=O)N(C)[C@@H](C(C)C)C(=O)O[C@@H]2C)c(N)c1=O (I: T[dV]P[Sar][NMeV] / II: T[dV]P[Sar][NMeV]; ester I:1-I:C, II:1-II:C; linker I:N-II:N via Actinocin(9to1))
inactive: all assays above

O=c1c(O)c(-c2ccc(O)c(O)c2)oc2cc(O)cc(O)c12
inactive: all assays above

CCCc1nc2c(C)cc(-c3nc4ccccc4n3C)cc2n1Cc1ccc(-c2ccccc2C(=O)O)cc1
inactive: all assays above

COc1cc2nc(N3CCN(C(=O)c4ccco4)CC3)nc(N)c2cc1OC
inactive: all assays above

CCOC(=O)[C@H](CCc1ccccc1)N[C@@H](C)C(=O)N1[C@H](C(=O)O)C[C@@H]2CCC[C@@H]21
inactive: all assays above

CC(N)C12CC3CC(CC(C3)C1)C2 (configuration not stated)
inactive: all assays above

CCCCc1nc(Cl)c(CO)n1Cc1ccc(-c2ccccc2-c2nn[nH]n2)cc1
inactive: all assays above

CC(=O)CCCCn1c(=O)c2c(ncn2C)n(C)c1=O
inactive: all assays above

O=C1C(=O)c2ccccc2C(O)=C1C1CCC(c2ccc(Cl)cc2)CC1 (configuration not stated)
inactive: all assays above

NS(=O)(=O)c1cc2c(cc1C(F)(F)F)NCNS2(=O)=O
inactive: all assays above

CN(C)CC/C=C1\c2ccccc2COc2ccccc21
inactive: all assays above

O=C1N=C(O)CN1/N=C/c1ccc(-c2ccc([N+](=O)[O-])cc2)o1
inactive: all assays above

CNCCC(Oc1ccc(C(F)(F)F)cc1)c1ccccc1 (configuration not stated)
inactive: all assays above

CN(C)CCOC(c1ccc(Cl)cc1)c1ccccn1 (configuration not stated)
inactive: all assays above

Cc1onc(-c2c(Cl)cccc2Cl)c1C(=O)N[C@@H]1C(=O)N2[C@@H]1SC(C)(C)[C@@H]2C(=O)O
inactive: all assays above

CC1(C)S[C@@H]2[C@H](NC(=O)Cc3ccccc3)C(=O)N2[C@H]1C(=O)O (tested in a mixture with another compound)
inactive: all assays above

CCCN(CCc1cccs1)[C@H]1CCc2c(O)cccc2C1
inactive: all assays above

COc1ccccc1OCC(O)CN1CCN(CC(=O)Nc2c(C)cccc2C)CC1 (configuration not stated)
inactive: all assays above

Cc1nc2n(c(=O)c1CCN1CCC(c3noc4cc(F)ccc34)CC1)CCC[C@H]2O
inactive: all assays above

CC(C)Oc1ccc2c(=O)c(-c3ccccc3)coc2c1
inactive: all assays above

CN1C(CCl)Nc2cc(Cl)c(S(N)(=O)=O)cc2S1(=O)=O (configuration not stated)
inactive: all assays above

C1N2CN3CN1CN(C2)C3
inactive: all assays above

O=C1CCc2cc(OCCCCc3nnnn3C3CCCCC3)ccc2N1
inactive: all assays above

CCN(C)C(=O)Oc1cccc([C@H](C)N(C)C)c1
inactive: all assays above

COc1cc(C(=O)NCc2ccc(OCCN(C)C)cc2)cc(OC)c1OC
inactive: all assays above

Nc1nc2c(ncn2COCCO)c(=O)[nH]1
inactive: all assays above

CO/N=C(\C(=O)N[C@@H]1C(=O)N2C(C(=O)O)=C(CSc3nc(=O)c(O)nn3C)CS[C@H]12)c1csc(N)n1
inactive: all assays above

NCCCC(O)(P(=O)(O)O)P(=O)(O)O
inactive: all assays above

N[C@@H](Cc1cc(I)c(Oc2cc(I)c(O)c(I)c2)c(I)c1)C(=O)O
inactive: all assays above

O=C(O)CCCc1ccccc1
inactive: all assays above

C=C1CC[C@@]2(O)[C@H]3Cc4ccc(O)c5c4[C@@]2(CCN3CC2CC2)[C@H]1O5
inactive: all assays above

CC/C=C(\C(=O)N[C@@H]1C(=O)N2C(C(=O)OCOC(=O)C(C)(C)C)=C(COC(N)=O)CS[C@H]12)c1csc(N)n1
inactive: all assays above

Cc1onc(-c2ccccc2Cl)c1C(=O)N[C@@H]1C(=O)N2[C@@H]1SC(C)(C)[C@@H]2C(=O)O
inactive: all assays above

CC1(C)S[C@@H]2[C@H](NC(=O)C(C(=O)O)c3ccccc3)C(=O)N2[C@H]1C(=O)O (some centres not stated)
inactive: all assays above

NC[C@H](O)c1ccc(O)c(O)c1
inactive: all assays above

O=C1CCc2ccc(OCCCCN3CCN(c4cccc(Cl)c4Cl)CC3)cc2N1
inactive: all assays above

Cc1cnc(C(=O)NCCc2ccc(S(=O)(=O)NC(=O)NC3CCCCC3)cc2)cn1
inactive: all assays above

CC(=O)O[C@]1(C(C)=O)CC[C@H]2[C@@H]3C=C(Cl)C4=CC(=O)[C@@H]5C[C@@H]5[C@]4(C)[C@H]3CC[C@@]21C
inactive: all assays above

O=C(O)c1ccc(-n2nc(-c3ccccc3O)nc2-c2ccccc2O)cc1
inactive: all assays above

CN(C)CCC[C@@]1(c2ccc(F)cc2)OCc2cc(C#N)ccc21
inactive: all assays above

O=NN(CCCl)C(=O)NCCCl
inactive: all assays above

COc1ccc(-c2cc(=S)ss2)cc1
inactive: all assays above

CC(=O)Oc1ccccc1C(=O)Nc1ncc([N+](=O)[O-])s1
inactive: all assays above

CCc1ccc(CCOc2ccc(CC3SC(=O)NC3=O)cc2)nc1 (configuration not stated)
inactive: all assays above

CCc1nc(N)nc(N)c1-c1ccc(Cl)cc1
inactive: [1] | [4]
active: [2] 38.5 µM | [3] 7.69 µM

O=C(NCCN1CCOCC1)c1ccc(Cl)cc1
inactive: all assays above

Cc1ccnc2c1NC(=O)c1cccnc1N2C1CC1
inactive: all assays above

O=C(O)P(=O)(O)O
inactive: all assays above

CC(C)NCC(O)COc1ccc(CCOCC2CC2)cc1 (configuration not stated)
inactive: all assays above

Cc1ccc(S(=O)(=O)NC(=O)NN2CCCCCC2)cc1
inactive: all assays above

Cc1[nH]c(=O)c(C#N)cc1-c1ccncc1
inactive: all assays above

CC(C)(C)NC(=O)[C@@H]1CN(Cc2cccnc2)CCN1C[C@@H](O)C[C@@H](Cc1ccccc1)C(=O)N[C@H]1c2ccccc2C[C@H]1O
inactive: all assays above

Cc1oncc1C(=O)Nc1ccc(C(F)(F)F)cc1
inactive: all assays above

CCn1cc(C(=O)O)c(=O)c2ccc(C)nc21
inactive: all assays above

Cc1nc2n(c(=O)c1CCN1CCC(c3noc4cc(F)ccc34)CC1)CCCC2
inactive: all assays above

COc1ccccc1OCCNCC(O)COc1cccc2[nH]c3ccccc3c12 (configuration not stated)
inactive: all assays above

Cc1ccc(C)c(OCCCC(C)(C)C(=O)O)c1
inactive: all assays above

CN(C)CC[C@@H](c1ccc(Br)cc1)c1ccccn1
inactive: all assays above

C[C@@H](NCCCc1cccc(C(F)(F)F)c1)c1cccc2ccccc12
inactive: all assays above

NCCC(O)(P(=O)(O)O)P(=O)(O)O
inactive: all assays above

CC[C@@H](CO)NCCN[C@@H](CC)CO
inactive: all assays above

CC(C)Nc1cccnc1N1CCN(C(=O)c2cc3cc(NS(C)(=O)=O)ccc3[nH]2)CC1
inactive: all assays above

COc1cc2nc(N3CCN(C(=O)C4CCCO4)CC3)nc(N)c2cc1OC (configuration not stated)
inactive: all assays above

C[C@H]1c2cccc(O)c2C(O)=C2C(=O)[C@]3(O)C(O)=C(C(N)=O)C(=O)[C@@H](N(C)C)[C@@H]3[C@@H](O)[C@@H]21
inactive: all assays above

COc1cc2nc(N3CCN(C(=O)C4COc5ccccc5O4)CC3)nc(N)c2cc1OC (configuration not stated)
inactive: all assays above
